Test [1] in a line: small molecules captured by biotinylated probe aFSTL3 – biochemical, small-molecule microarray, fluorescence 635/667, stem cell growth factor project, primary screen (AID 1064).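 Also: measures binding of the biotinylated anti-FSTL3 antibody to printed compounds.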 The conditions noted are these: higher = more signal.
A short description of test [2]: binders from COS7 lysate, DM2A8 probe, primary screen, torsin A project, cell lysate, small-molecule microarray, fluorescence 635/667 (AID 1065). The conditions noted are these: higher = more signal, COS7 lysate expressing mutant human TOR1A.
Test [3] in a line: small molecules captured by biotinylated probe aFGF2 – biochemical, small-molecule microarray, fluorescence 635/667, stem cell growth factor project, primary screen (AID 1067).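 Also: measures binding of biotinylated aFGF2 protein to printed compounds on slides; z-score merges feature fluorescence and signal-to-noise across triplicate slides.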 Particulars: higher = more signal.
Test [4] in a line: small molecules captured by biotinylated probe aFGF10 – biochemical, small-molecule microarray, fluorescence 635/667, stem cell growth factor project, primary screen (AID 1071).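 Also: score merges 667 nm spot intensity and signal to noise from triplicate slides.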 The conditions noted are these: higher = more signal.
Test [5] has as its target Neurogenic locus notch homolog protein 2 (Homo sapiens) (UniProt Q04721). Put plainly: small molecules binding Notch2 protein – biochemical, small-molecule microarray, 635 nm fluorescence, stem cell growth factors, primary screen (AID 1073). The conditions noted are these: higher = more signal.
The target of test [6] is Pro-neuregulin-1, membrane-bound isoform (Homo sapiens) (UniProt Q02297). Put plainly: small molecules binding neuregulin-1 protein – biochemical, small-molecule microarray, fluorescence 635/667, psychiatric disease protein project, primary screen (AID 1075).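 Also: score combines 667 nm spot fluorescence with signal to noise.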 The conditions noted are these: NRG1 binding, 635 nm fluorescence, higher = more signal.
Sequence of Pro-neuregulin-1, membrane-bound isoform (Homo sapiens) (Q02297 whole entry, looked up, the tested form may be a part, canonical isoform): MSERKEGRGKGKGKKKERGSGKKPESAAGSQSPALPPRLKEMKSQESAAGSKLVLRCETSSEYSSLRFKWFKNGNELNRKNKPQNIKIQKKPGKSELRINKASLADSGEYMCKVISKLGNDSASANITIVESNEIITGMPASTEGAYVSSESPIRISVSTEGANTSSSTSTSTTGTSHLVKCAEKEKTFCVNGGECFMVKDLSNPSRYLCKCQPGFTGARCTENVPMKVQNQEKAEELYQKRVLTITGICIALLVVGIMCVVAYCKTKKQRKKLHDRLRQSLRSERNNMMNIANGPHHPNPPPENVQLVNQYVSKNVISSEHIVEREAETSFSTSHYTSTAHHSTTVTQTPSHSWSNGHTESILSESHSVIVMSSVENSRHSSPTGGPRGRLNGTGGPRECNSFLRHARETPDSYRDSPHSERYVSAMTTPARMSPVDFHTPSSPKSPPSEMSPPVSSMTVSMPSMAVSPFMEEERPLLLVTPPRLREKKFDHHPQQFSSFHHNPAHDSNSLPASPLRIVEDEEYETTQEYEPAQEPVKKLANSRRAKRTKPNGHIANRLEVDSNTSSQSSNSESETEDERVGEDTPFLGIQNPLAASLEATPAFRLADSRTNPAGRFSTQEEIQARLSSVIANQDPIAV
The subject of test [7] is Neuregulin-1 EGF-like domain. Put plainly: small molecules binding NRG1 EGF domain – biochemical, small-molecule microarray, 635 nm fluorescence, primary screen (AID 1081).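 Also: binding of the protein to compounds printed on small-molecule microarray slides.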 The conditions noted are these: higher = more signal.
Test [8] can be described thus: FRG1 expression reporter modulators in myotubes – cell-based, C2C12 myotubes, firefly/Renilla luciferase, luminescence, FRG1 inhibition for FSHD, primary screen (AID 1084). Particulars: FRG1 promoter luciferase, higher = more signal, called active from +8 up or from −8 down.
The nature of test [9]: small molecules captured by biotinylated probe aFST – biochemical, small-molecule microarray, fluorescence 635/667, stem cell growth factor project, primary screen (AID 1086).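 Also: score merges 667 nm fluorescence with signal-to-noise of each printed compound spot.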 Particulars: higher = more signal.
Test [10] is described as follows: binders of probe aHhip on microarray, primary screen, stem cell growth factor project, biochemical, small-molecule microarray, fluorescence 635/667 (AID 1087).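 Also: score merges spot fluorescence at 667nm with spot signal to noise ratio.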 Particulars: higher = more signal.
For test [11], the system named is PRMT1 (protein arginine N-methyltransferase 1). The test can be described thus: small molecules binding arginine methyltransferase PRMT1 – biochemical, small-molecule microarray, 635 nm fluorescence, primary screen (AID 1088).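 Also: binding of Prmt1 protein to compounds spotted on small-molecule microarray slides.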 Particulars: higher = more signal.
Test [12] is described as follows: growth effects on S. cerevisiae YJM789 – YJM789 clinical isolate, OD600, 24 h, basal, primary screen (AID 1089).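 Also: growth of clinical yeast isolate S. cerevisiae YJM 789 seeded 1000 cells per well; test concentration not given here.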 The conditions noted are these: higher = more signal, called active from +8 up or from −8 down.
Test [13] can be described thus: S. pombe growth modifiers, basal conditions – strain 972, OD600, 24 h, no modulator, primary screen (AID 1090).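 Also: basal condition with compound alone and no growth modifier present; test concentration not given here.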 Particulars: S. pombe 972 growth, higher = more signal, called active from +8 up or from −8 down.
The nature of test [14]: budding yeast growth modifiers under rapamycin – strain BY4716, OD600, 96 h, primary screen (AID 1091). Also: test concentration not given here. The conditions noted are these: S. cerevisiae BY4716 + rapamycin, higher = more signal, called active from +8 up or from −8 down.
Test [15] has as its target Torsin-1A-interacting protein 2 (Homo sapiens) (UniProt Q8NFQ8). The test can be described thus: small molecules binding lysate-expressed LULL1 – cell lysate, human LULL1 lysate, 635/667 nm fluorescence, primary screen (AID 1092).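 Also: probe is lysate of COS7 cells overexpressing human LULL1; score merges per-feature 667 nm fluorescence with signal-to-noise.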 The conditions noted are these: small-molecule microarray, hLULL1 lysate binding, 635 nm fluorescence; higher = more signal.
Test [16] in a line: optical density change of DRC41 E. coli – strain DRC41, OD650, 24 h, E. coli filamentation project, primary screen (AID 1093).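 Also: MC1000 strain lacking acrAB efflux and sulA so SOS filamentation is blocked; test concentration not given here.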 Particulars: E. coli DRC41 growth, higher = more signal, called active from +8 up or from −8 down.
A short description of test [17]: probe aLefty2 binding to arrayed compounds – biochemical, biotinylated probe, 635/667 nm fluorescence, primary screen (AID 1094).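 Also: score merges spot fluorescence near 667 nm with spot signal-to-noise ratio.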 Particulars: small-molecule microarray, higher = more signal.
Test [18] relates to Noggin (protein binding on small-molecule microarray). Put plainly: small molecules binding Noggin protein – biochemical, 635/667 nm fluorescence, primary screen (AID 1095).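 Also: score merges 667 nm feature fluorescence with signal to noise over triplicate slides.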 The conditions noted are these: 635 nm fluorescence, higher = more signal.
The target of test [19] is Neurogenic locus notch homolog protein 3 (Homo sapiens) (UniProt Q9UM47). The test can be described thus: small molecules binding NOTCH3 protein – biochemical, 635/667 nm fluorescence, primary screen (AID 1096). The conditions noted are these: small-molecule microarray, 635 nm fluorescence, higher = more signal.
A short description of test [20]: probe aEGFR binding to arrayed compounds – biochemical, biotinylated probe, 635/667 nm fluorescence, primary screen (AID 1097).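 Also: probe is a biotinylated anti-EGFR antibody binding compounds printed on slides; score combines fluorescence near 667 nm and signal to noise of each spot.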 Particulars: small-molecule microarray, higher = more signal.

The source made the active and inactive calls.

Sequence of Torsin-1A-interacting protein 2 (Homo sapiens) (Q8NFQ8 whole entry, looked up): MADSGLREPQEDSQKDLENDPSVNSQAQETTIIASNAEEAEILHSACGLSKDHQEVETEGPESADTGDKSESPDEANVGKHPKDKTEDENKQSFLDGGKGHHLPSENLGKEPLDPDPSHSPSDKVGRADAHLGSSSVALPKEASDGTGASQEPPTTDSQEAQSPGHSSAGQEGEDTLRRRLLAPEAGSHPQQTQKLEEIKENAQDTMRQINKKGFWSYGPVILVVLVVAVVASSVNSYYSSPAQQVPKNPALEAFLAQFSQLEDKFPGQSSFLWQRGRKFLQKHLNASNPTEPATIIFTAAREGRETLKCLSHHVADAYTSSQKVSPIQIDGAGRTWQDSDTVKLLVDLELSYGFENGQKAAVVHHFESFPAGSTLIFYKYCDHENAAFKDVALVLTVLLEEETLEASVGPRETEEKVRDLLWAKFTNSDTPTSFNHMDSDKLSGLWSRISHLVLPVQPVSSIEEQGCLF
Sequence of Neurogenic locus notch homolog protein 2 (Homo sapiens) (Q04721 whole entry, looked up, canonical isoform): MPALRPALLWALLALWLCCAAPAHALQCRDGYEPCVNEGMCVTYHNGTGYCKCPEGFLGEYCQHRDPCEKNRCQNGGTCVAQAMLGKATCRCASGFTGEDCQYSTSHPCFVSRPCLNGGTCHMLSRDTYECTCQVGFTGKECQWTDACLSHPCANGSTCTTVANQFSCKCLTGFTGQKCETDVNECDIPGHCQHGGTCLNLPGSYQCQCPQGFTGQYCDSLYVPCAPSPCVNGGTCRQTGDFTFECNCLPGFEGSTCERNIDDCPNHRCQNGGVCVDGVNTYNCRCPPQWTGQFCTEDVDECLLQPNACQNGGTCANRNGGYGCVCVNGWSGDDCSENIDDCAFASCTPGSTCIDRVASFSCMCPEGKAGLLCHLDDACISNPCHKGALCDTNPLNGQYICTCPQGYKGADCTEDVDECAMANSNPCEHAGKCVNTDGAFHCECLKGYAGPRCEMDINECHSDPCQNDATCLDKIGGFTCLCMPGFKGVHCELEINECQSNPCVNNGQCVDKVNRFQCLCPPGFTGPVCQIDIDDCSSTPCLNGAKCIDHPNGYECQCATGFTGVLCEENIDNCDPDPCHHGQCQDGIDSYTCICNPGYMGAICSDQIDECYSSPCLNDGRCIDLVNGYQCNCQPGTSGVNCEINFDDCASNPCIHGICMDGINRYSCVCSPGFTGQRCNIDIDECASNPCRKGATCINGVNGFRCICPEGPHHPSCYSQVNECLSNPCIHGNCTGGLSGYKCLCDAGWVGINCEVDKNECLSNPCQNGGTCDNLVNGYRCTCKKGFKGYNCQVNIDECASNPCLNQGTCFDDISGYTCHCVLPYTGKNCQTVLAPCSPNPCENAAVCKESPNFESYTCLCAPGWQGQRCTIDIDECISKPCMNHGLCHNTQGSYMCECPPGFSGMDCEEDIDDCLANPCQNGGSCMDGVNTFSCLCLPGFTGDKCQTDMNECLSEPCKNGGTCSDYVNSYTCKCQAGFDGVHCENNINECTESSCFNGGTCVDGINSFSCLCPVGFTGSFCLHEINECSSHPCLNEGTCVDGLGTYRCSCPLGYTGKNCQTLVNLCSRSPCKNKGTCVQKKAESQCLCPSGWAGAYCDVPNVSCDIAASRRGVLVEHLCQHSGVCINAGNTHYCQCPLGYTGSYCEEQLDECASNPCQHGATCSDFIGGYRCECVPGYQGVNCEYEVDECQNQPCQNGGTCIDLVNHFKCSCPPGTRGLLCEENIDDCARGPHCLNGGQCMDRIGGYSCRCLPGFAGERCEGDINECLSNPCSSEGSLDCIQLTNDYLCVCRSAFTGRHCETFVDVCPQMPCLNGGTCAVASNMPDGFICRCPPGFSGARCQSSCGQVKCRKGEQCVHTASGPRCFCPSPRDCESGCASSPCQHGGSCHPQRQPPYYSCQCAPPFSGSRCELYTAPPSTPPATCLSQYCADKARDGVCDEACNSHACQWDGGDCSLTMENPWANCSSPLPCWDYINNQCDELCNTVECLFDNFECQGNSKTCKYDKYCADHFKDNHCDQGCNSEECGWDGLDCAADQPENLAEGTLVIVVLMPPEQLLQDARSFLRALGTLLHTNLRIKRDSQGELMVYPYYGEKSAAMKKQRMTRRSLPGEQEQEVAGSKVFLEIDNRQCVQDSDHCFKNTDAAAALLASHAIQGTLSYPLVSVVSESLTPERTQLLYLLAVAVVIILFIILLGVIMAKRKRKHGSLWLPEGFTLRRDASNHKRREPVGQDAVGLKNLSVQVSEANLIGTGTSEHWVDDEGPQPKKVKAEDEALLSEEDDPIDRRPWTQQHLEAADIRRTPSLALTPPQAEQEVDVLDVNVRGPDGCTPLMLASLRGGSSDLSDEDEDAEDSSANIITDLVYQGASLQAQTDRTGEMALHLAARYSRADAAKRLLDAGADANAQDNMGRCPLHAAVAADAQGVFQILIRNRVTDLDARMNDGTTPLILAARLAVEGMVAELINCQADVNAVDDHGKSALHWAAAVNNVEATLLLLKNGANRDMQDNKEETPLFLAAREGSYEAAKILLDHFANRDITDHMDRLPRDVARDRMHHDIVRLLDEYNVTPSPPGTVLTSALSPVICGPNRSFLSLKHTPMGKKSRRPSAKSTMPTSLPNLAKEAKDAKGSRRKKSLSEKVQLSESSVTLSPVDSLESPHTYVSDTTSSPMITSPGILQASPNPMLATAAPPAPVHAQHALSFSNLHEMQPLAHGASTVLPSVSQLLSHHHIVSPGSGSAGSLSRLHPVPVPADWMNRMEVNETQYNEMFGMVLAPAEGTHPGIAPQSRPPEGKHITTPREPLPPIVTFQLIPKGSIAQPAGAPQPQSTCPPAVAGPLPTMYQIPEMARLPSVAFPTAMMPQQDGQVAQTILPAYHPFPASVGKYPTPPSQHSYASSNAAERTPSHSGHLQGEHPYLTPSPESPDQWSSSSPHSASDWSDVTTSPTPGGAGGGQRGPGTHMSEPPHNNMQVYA

Regarding `CN1C(=O)C2C=CC(C(O)c3cc(C(F)(F)F)cc(C(F)(F)F)c3)N(NC(=O)OC(C)(C)C)C2C1=O` (stereo not given), the composite z-score in test [1] was 0.153; in test [2] it was 0.324; in [3] it was -0.0169; in test [4], 0.577; in [5], 1.67; in test [6] it was 2.01. In addition, the composite z-score in test [7] is 1.03; in test [9] it was 1.52; in test [10], -0.0296; in [11] it was 1.56; in test [15] it was 3.61; in test [17], 0.322. Besides, the results for the composite z-score in test [18], in [19] and in test [20] were 0.421, 0.995 and 0.0169, respectively. Further, the z-score was 1.07 (inactive) in [8]; -0.403 (inactive) in test [12]; -0.983 (inactive) in test [13]; -0.314 (inactive) in test [14]; -0.0262 (inactive) in test [16].

Regarding `O=C(NCC(O)CO)[C@@]1(CCS(=O)(=O)c2ccccc2)COC(c2ccc(OCCCO)cc2)=N1` (stereo not given in full), the composite z-score was determined as 1.05 in test [1]; 1.85 in test [2]; 0.0729 in [3]; 0.25 in test [4]; 1.45 in test [5]; 2.12 in [6]. Also, the composite z-score in [7] is 1.41; in [9], 1.1; in [10], -0.214; in [11] it was 0.797; in test [15], 3.86; in test [17], 0.362. For the same molecule, the composite z-score in test [18] was found to be 0.481; in [19], 0.79; in test [20], 0.473. For the same molecule, the z-score in test [8] was -1.16 (inactive); in [12], 0.257 (inactive); in test [13], -0.197 (inactive); in test [14] it was 0.648 (inactive); in test [16] it was 0.671 (inactive).

On to `CC(C)[C@H]1NC(=O)[C@@]23C(=O)N[C@@H](Cc4ccccc4)C2[C@H](C)[C@@]2(C)O[C@H]2C3/C=C/C/C=C\CNC(=O)[C@H](Cc2ccccc2)NC1=O` (stereo not given in full), for which the composite z-score is -0.264 in [1]; 0.425 in test [2]; -0.0462 in test [3]; 1.01 in [4]; 0.878 in test [5]; 0.781 in [6]. Also, the composite z-score was 0.957 in test [7]; 0.353 in test [9]; 0.235 in test [10]; 1.53 in test [11]; 2.68 in test [15]; -0.052 in test [17]. Also, the composite z-score was 0.877 in test [18], 1.08 in [19] and 0.0354 in [20]. Also, the z-score in test [8] was 0.304 (inactive); in [12] it was -0.155 (inactive); in test [13], -0.228 (inactive); in test [14], 0.246 (inactive); in test [16], 0.317 (inactive).

In the case of `C=C(COC)/C(=C/C[C@H](OC(C)=O)c1cccc(OCCO)c1)c1cnc2ccccc2c1`, the composite z-score in test [1] is -0.194; in test [2], 0.569; in test [3], -0.0325; in [4], 1.05; in test [5], 1.26; in [6], 0.743. Besides, the composite z-score in [7] was 1.11; in test [9], 0.654; in test [10], 0.107; in [11], 1.53; in test [15] it was 2.18; in [17], -0.0415. The composite z-score was 1.64 in [18], 1.04 in test [19] and -0.0267 in test [20]. Also, the z-score in test [8] is 1.46 (inactive); in [12], 1.25 (inactive); in test [13], -0.0332 (inactive); in test [14] it was 1.03 (inactive); in test [16] it was -0.094 (inactive).

Turning to `COc1cc(NN2C(C(O)c3cc(OC)c(OC)c(OC)c3)C=CC3C(=O)N(c4ccccc4)C(=O)C32)cc(OC)c1OC` (stereo not given), the composite z-score in test [1] turned out to be 0.457; in test [2] it was 0.512; in test [3], 0.432; in test [4] it was 1.09; in [5] it was 1.57; in [6], 1.79. Besides, the composite z-score in test [7] was 1.38; in [9], 0.669; in test [10], -0.0631; in test [11], 1.51; in test [15], 2.93; in test [17], 0.688. Further, the figures for the composite z-score in test [18], in [19] and in [20] were 1.34, 1.02 and 0.139, respectively. The z-score was 0.997 (inactive) in test [8]; 0.613 (inactive) in test [12]; 0.712 (inactive) in [13]; 0.219 (inactive) in [14]; -1.94 (inactive) in test [16].

(Values after PubChem BioAssay.)
